# Source: PubChem BioAssay (NCATS)
# Inconclusive results are not listed. Values without a mark were called inactive. Activity calls are given as the source filed them. Calls come from the whole dose curve; as a rule, active = well fitted curve in the direction sought with a large enough effect; inconclusive = small, poorly fitted or top-dose-only effect, or another doubt; inactive = no such curve, though single readings can be large; an effect the other way counts as inactive or inconclusive.
# Assay: S16 Schwann cell viability assay (CellTiter-Glo assay) (AID 624031); note: nearly all actives have a fitted effect of over 70% in size;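 for activity change, negative = cytotoxicity: native untransfected S16 rat Schwann cells; cellular ATP luminescence as a viability measure; plate controls were DMSO-treated cells for no effect and cell-free wells for full effect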
# Conditions: S16 rat Schwann cells viability, 24 h; series mostly up to 57.5 µM; activity change, negative = cytotoxicity: at the top concentration
# Method in brief: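 Following overnight culture in 10% FBS DMEM, parental S16 rat Schwann cells are dosed for 24 h at 37 °C. Viability is read as CellTiter-Glo luminescence and expressed as % activity relative to DMSO (0%) and no-cell wells.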
# Potency is the fitted concentration of half-maximal effect.
SMILES,"activity change, negative = cytotoxicity",Potency
CC(C)NC(C)Cc1ccc(I)cc1 (stereo not drawn),3.39%,
O=C(O)C(Cl)Cl,7.06%,
CC(=O)[O][Hg][c]1ccccc1,,0.907 µM (active)
CC[N+]1(CCOC(=O)C(O)(c2ccccc2)c2ccccc2)CCCCC1,0%,
COC(=O)c1cncn1C(C)c1ccccc1 (stereo not drawn),-19.8%,
CN(C)[C@@H]1C(=O)C(C(N)=O)=C(O)[C@@]2(O)C(=O)C3=C(O)c4c(O)cccc4[C@@](C)(O)[C@H]3[C@H](O)[C@@H]12,-8.73%,
Cc1ccc(Cl)c(O)c1,6.23%,
Cc1cc(O)ccc1Cl,2.57%,
COC(=O)[C@@H](N)CCCN=C(N)N[N+](=O)[O-],-1.35%,
CC(=O)OCC1=C(C(=O)O)N2C(=O)[C@@H](N)[C@@H]2SC1,-4.12% [at 25.7 µM],
CCCCc1ccc(C(=O)O)nc1,-15.9%,
C=CCN1CC[C@]23CCCCC2[C@H]1Cc1ccc(O)cc13 (stereo partly drawn),9.83%,
NC1=NC(=O)N2CC12 (stereo not drawn),-5.46%,
CCCCCCCCCC(CC)c1ccc(S(=O)(=O)O)cc1 (stereo not drawn),5.73%,
NC(=O)CN1CC(O)CC1=O (stereo not drawn),1.72%,
C#CC1(O)CCC2C3CCC4=CC(=O)CCC4(C)C3CCC21C (stereo not drawn),-4.6%,
O=[N+]([O-])c1ccc([As](=O)(O)O)cc1,5.4%,
O=C(O)COc1ccccc1,17.1%,
CCCN1CCC[C@H](c2cccc(O)c2)C1,-4.12%,
COC(C)(C)CCCC(C)C/C=C/C(C)=C/C(=O)OC(C)C (stereo not drawn),-9.79%,
c1ccc(C2(c3ccccc3)CC2C2=NCCN2)cc1 (stereo not drawn),-13.7%,
C1CCC(NC2CCCCC2)CC1,-18.4%,

# Assay: S16 Schwann cell PMP22 intronic element firefly luciferase assay (AID 624032); note: nearly all actives have a fitted effect of over 30% in size;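 for activity change, negative = inhibition: plate controls were DMSO for no effect and PTC124 positive control mean for full effect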
# Conditions: S16 rat Schwann cells, PMP22 element FLuc, 24 h; series mostly up to 57.5 µM; activity change, negative = inhibition: at the top concentration
# Method in brief: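 Rat S16 Schwann cells stably carrying a PMP22 intronic element-driven Fluc reporter were seeded overnight, then exposed to compounds for 24 h at 37 °C. Luminescence was normalized to PTC124 (positive control) and DMSO (0% activity).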
SMILES,"activity change, negative = inhibition",Potency
CC(C)NC(C)Cc1ccc(I)cc1 (stereo not drawn),7.25%,
O=C(O)C(Cl)Cl,-0.661%,
CC(=O)[O][Hg][c]1ccccc1,,1.14 µM (active)
COC(=O)c1cncn1C(C)c1ccccc1 (stereo not drawn),-26.3%,
CN(C)[C@@H]1C(=O)C(C(N)=O)=C(O)[C@@]2(O)C(=O)C3=C(O)c4c(O)cccc4[C@@](C)(O)[C@H]3[C@H](O)[C@@H]12,-6.17%,
Cc1ccc(Cl)c(O)c1,-7.03%,
Cc1cc(O)ccc1Cl,-1.3%,
COC(=O)[C@@H](N)CCCN=C(N)N[N+](=O)[O-],-28.9%,
CCCCc1ccc(C(=O)O)nc1,18.6%,
C=CCN1CC[C@]23CCCCC2[C@H]1Cc1ccc(O)cc13 (stereo partly drawn),-16.1%,
NC1=NC(=O)N2CC12 (stereo not drawn),-31.6%,
CCCCCCCCCCCCCCCC[N+](C)(C)C,,8.09 µM (active)
CCCCCCCCCC(CC)c1ccc(S(=O)(=O)O)cc1 (stereo not drawn),-24.1%,
NC(=O)CN1CC(O)CC1=O (stereo not drawn),16%,
O=C(Nc1ccc(Oc2ccc(Cl)cc2)c(Cl)c1)c1cc(I)cc(I)c1O,,10.2 µM (active)
C#CC1(O)CCC2C3CCC4=CC(=O)CCC4(C)C3CCC21C (stereo not drawn),-12.6%,
O=[N+]([O-])c1ccc([As](=O)(O)O)cc1,15.9%,
O=C(O)COc1ccccc1,1.36%,
CCCN1CCC[C@H](c2cccc(O)c2)C1,27.5%,
c1ccc(C2(c3ccccc3)CC2C2=NCCN2)cc1 (stereo not drawn),-14.2%,
C1CCC(NC2CCCCC2)CC1,25.8%,
